ROS inducer = inducers of reactive oxygen species in cancer cells; ROS induction (% of piperlongumine), % at 10 µM; AID 624156; 46,000 compounds, 2% hits; U2OS ROS induction, H2DCF-DA fluorescence; in the data active means ROS induction above about 79%, passing the limit was not always enough;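 further: 0% = DMSO vehicle median and 100% = reference compound median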
YB-1 expression = YB-1 expression inhibition; delta delta Cp (YB-1 minus CDIP) (concentration not given with the values); 30,000 compounds, 0.37% hits; U2OS, qRT-PCR YB-1 vs CDIP delta delta Cp, 16 h; hits give high values; zero = DMSO, each unit about twofold;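 active means delta delta Cp rounded down to an integer at or above 3, about 3 SD of DMSO wells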;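 further: higher means less YB-1 transcript or more CDIP transcript relative to DMSO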
Starred values were filed as active, the others as inactive. Shown are actives, neighbours in structure and some others; about 2.3% of the full set was active somewhere.

What do the screens show for `COc1ccc(Cn2nnc3c(=O)[nH]c(C4CCCN(S(=O)(=O)c5ccccc5)C4)nc32)cc1` (configuration not stated)?
ROS inducer: 139.1*

What do the screens show for `COc1ccc(CN(C)C[C@@H]2OCCCC[C@@H](C)Oc3ccc(NC(=O)c4ccncc4)cc3C(=O)N([C@H](C)CO)C[C@@H]2C)cc1`?
ROS inducer: 11.6; YB-1 expression: -0.217

What do the screens show for `Cc1c2cnn(-c3ccccc3)c(=O)c2c(C)n1CC(=O)NC(C)C`?
ROS inducer: 3.2

How did C[C@H](CO)N1C[C@H](C)[C@H](CN(C)S(=O)(=O)c2cccc(F)c2)Oc2ncc(-c3cccc(C(F)(F)F)c3)cc2C1=O do in these assays?
ROS inducer: 30.7; YB-1 expression: 0.0743

Results for COC(=O)c1cc2oc3ccccc3c2n1Cc1nc(-c2ccccc2)oc1C ?
ROS inducer: -6.7

What do the screens show for `COc1ccc(CN(C)C[C@@H]2OCCCC[C@@H](C)Oc3ccc(NS(=O)(=O)c4ccc(Cl)cc4)cc3C(=O)N([C@H](C)CO)C[C@@H]2C)cc1`?
ROS inducer: 58.5; YB-1 expression: 0.23

What do the screens show for `COc1ccc(CN(C)C[C@H]2Oc3ccc(NS(=O)(=O)c4ccc(Cl)cc4)cc3C(=O)N([C@H](C)CO)C[C@@H]2C)cc1`?
ROS inducer: 147.3*; YB-1 expression: 0.0441

Results for COC(=O)c1ccc([C@@H]2C=C(C(=O)N3CCN(Cc4ccc5c(c4)OCO5)CC3)O[C@H](OCc3ccc(CO)cc3)C2)cc1 ?
ROS inducer: 99.8*; YB-1 expression: 0.663

How did C=C(CO)C(=O)O[C@H]1CC(=C)[C@@H]2CC(=O)[C@H](C)[C@@H]2[C@H]2OC(=O)C(=C)[C@@H]21 do in these assays?
ROS inducer: 121.8*; YB-1 expression: -0.582

What do the screens show for `C[C@@H]1CN([C@@H](C)CO)C(=O)c2cc(NS(=O)(=O)c3ccccc3)ccc2O[C@H]1CN(C)Cc1ccc(C(F)(F)F)cc1`?
ROS inducer: 81.9*; YB-1 expression: 0.0501

How did CC(C)NC(=O)N(C)C[C@@H]1Oc2ccc(NC(=O)Nc3ccc4c(c3)OCO4)cc2CC(=O)N([C@H](C)CO)C[C@H]1C do in these assays?
ROS inducer: 125.9*; YB-1 expression: 0.146

How did C=CCOC(=O)[C@H]1[C@@H]2C(=O)O[C@@H](c3ccccc3)[C@@H](c3ccccc3)N2[C@@H](c2ccc(OCCOC(=O)[C@@H]3C[C@@H]4C(=O)NCC(=O)N4[C@@H]3c3ccc(O)cc3)cc2)[C@]12C(=O)Nc1ccccc12 do in these assays?
ROS inducer: 115.7*; YB-1 expression: 0.068

How did CC1CCCN(S(=O)(=O)c2ccccc2)C1 (configuration not stated) do in these assays?
ROS inducer: -8.2

What do the screens show for `C=C1C(=O)O[C@@H]2C[C@@]3(C)CC(=O)C=C(C)C3C[C@H]12` (some centres not stated)?
ROS inducer: 111.1*; YB-1 expression: -0.322

How did CC(C)Oc1ccc(C(=O)NC(CC(=O)O)c2ccccc2)cc1 (configuration not stated) do in these assays?
ROS inducer: -6.1

How did O=C(/C=c1\[nH]/c(=C/c2ccc(F)cc2)c(=O)[nH]c1=O)c1ccccc1 do in these assays?
ROS inducer: 63.0

Results for COc1ccc(CN(C)C[C@@H]2Oc3ccc(NC(=O)c4ccncc4)cc3C(=O)N([C@H](C)CO)C[C@H]2C)cc1 ?
ROS inducer: 149.3*; YB-1 expression: -0.295

Results for C[C@H](CO)N1C[C@H](C)[C@H](CN(C)C(=O)Nc2ccc3c(c2)OCO3)Oc2ncc(C#CC(C)(C)O)cc2C1=O ?
ROS inducer: 5.9; YB-1 expression: -0.261

How did C[C@@H]1CN([C@@H](C)CO)C(=O)Cc2cc(NC(=O)CCC(F)(F)F)ccc2O[C@@H]1CN(C)Cc1ccc(Cl)c(Cl)c1 do in these assays?
ROS inducer: 34.9; YB-1 expression: 0.431

Results for COc1ccc(C#Cc2cnc3c(c2)C(=O)N([C@H](C)CO)C[C@H](C)[C@H](CN(C)S(C)(=O)=O)O3)cc1OC ?
ROS inducer: 51.2; YB-1 expression: -0.382

What do the screens show for `C[C@H](CO)N1C[C@H](C)[C@H](CN(C)Cc2ccc(Cl)c(Cl)c2)Oc2ccc(NC(=O)CCC(F)(F)F)cc2CC1=O`?
ROS inducer: 150.7*; YB-1 expression: 0.14

What do the screens show for `CCCCn1c2ccccc2c2nnc(SCCN3CCOCC3)nc21`?
ROS inducer: 155.3*

How did C=C1C(=O)OC2/C=C(\CO)C(OC(C)=O)C/C=C(/C)CC(OC(=O)/C(C)=C\CO)C12 (configuration not stated) do in these assays?
ROS inducer: 52.6; YB-1 expression: 4.73*

How did O=C(Nc1ccc(N2CCOCC2)cc1)c1cnc2ccccc2n1 do in these assays?
ROS inducer: 1.6

How did Cc1ccc(S(=O)(=O)N(C)C[C@@H]2Oc3ccc(NC(=O)Cc4ccccc4)cc3C(=O)N([C@H](C)CO)C[C@H]2C)cc1 do in these assays?
ROS inducer: -3.3; YB-1 expression: -0.0721

How did CCCN(CCC)S(=O)(=O)c1ccc(C(=O)Nc2ccc3sc(SC)nc3c2)cc1 do in these assays?
ROS inducer: 167.9*

How did CCOC(=O)c1cnc2cc(C(F)(F)F)ccc2c1N(C)Cc1ccccc1 do in these assays?
ROS inducer: 61.5; YB-1 expression: 0.708

Results for COc1ccc(-n2cc(-c3ccccc3)c3c(N4CCCCC4)ncnc32)cc1 ?
ROS inducer: 115.7*

Results for O=C(Nc1cccc2ccccc12)C(Cc1ccccc1)N1C(=O)C2C3CCC(C3)C2C1=O (configuration not stated) ?
ROS inducer: 3.9

What do the screens show for `COc1ccc(-c2nc(C)c(CCNC(=O)C(C)(C)C)s2)cc1`?
ROS inducer: 2.2

How did O=S(=O)(NCC(Nc1ccccc1)c1ccccc1)c1ccccc1 (configuration not stated) do in these assays?
ROS inducer: 1.9

How did Cc1ccc(S(=O)(=O)N(C)C[C@H]2Oc3ccc(NC(=O)NC4CCCCC4)cc3CC(=O)N([C@H](C)CO)C[C@H]2C)cc1 do in these assays?
ROS inducer: -6.0; YB-1 expression: -0.0233

Results for CCN(CC)S(=O)(=O)c1ccc(Cl)c(C(=O)Oc2ccc(C)c(C)c2)c1 ?
ROS inducer: 14.3; YB-1 expression: 9.08*

Results for COc1ccc2c(Sc3ccc(Cl)cc3)c(C(=O)NCCCN3CCN(C)CC3)[nH]c2c1 ?
ROS inducer: -15.0

How did CCn1c(C)c(CCC(=O)NCCCc2ccccc2)c(=O)n2nc(-c3ccccc3OC)cc12 do in these assays?
ROS inducer: 20.8

Results for N#Cc1ccc(N2C(=O)c3ccccc3C2=O)cc1 ?
ROS inducer: -3.0

What do the screens show for `N/C(=N/O)c1ccccc1N`?
ROS inducer: -5.6

How did COCCOC(=O)N1C(=O)[C@@]2(c3cc(C#CC4=CCCCC4)ccc31)[C@H](C(N)=O)[C@H]1C(=O)O[C@H](c3ccccc3)[C@H](c3ccccc3)N1[C@@H]2c1ccc(O)cc1 do in these assays?
ROS inducer: 5.7; YB-1 expression: -0.0442
